Several values for one entry are separate records, joined by “and”; a condition that tells them apart may be missing. Equal entries are not always repeated. A number with no mark means an inactive call. Records with an inconclusive call do not appear. Activity calls are given as the source filed them. Calls come from the whole dose curve; as a rule, active = well fitted curve in the direction sought with a large enough effect; inconclusive = small, poorly fitted or top-dose-only effect, or another doubt; inactive = no such curve, though single readings can be large; an effect the other way counts as inactive or inconclusive.

This note sets out measurements from PubChem BioAssay (NCATS).

Assay [1] can be described thus: Cell Viability - N2a (AID 540).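 Note: plate controls were DMSO alone for no effect and tamoxifen control for full effect; nearly all actives have a fitted effect of over 45% in size.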 The following applies: N2a mouse neuroblastoma cell viability; activity change, negative = cytotoxicity: at 92.2 µM (top of the series). In short, it runs like this:
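Mouse neuroblastoma N2a cells (1500/well) were preincubated 5 hr at 37 °C, then exposed to compounds for 40 hr at 37 °C in complete medium. Viability was read as intracellular ATP by CellTiter-Glo luminescence; AC50 from Hill fits.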

A short description of assay [2]: Cell Viability - NIH 3T3 (AID 541).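 Note: plate controls were DMSO alone for no effect and tamoxifen positive control for full effect; nearly all actives have a fitted effect of over 25% in size.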 As to conditions: NIH 3T3 cell viability, qHTS; activity change, negative = cytotoxicity: at 92.2 µM (top of the series). In a few lines:
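NIH 3T3 mouse embryo fibroblasts (1000 cells/well) were plated in complete medium and treated with compound for 40 hr at 37 °C. Viability was read as intracellular ATP by CellTiter-Glo luminescence; AC50 values came from Hill-equation fits of concentration-response data.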
In general terms: qHTS replaces the single test concentration by a dilution series.

Assay [3] is described as follows: Cell Viability - HUV-EC-C (AID 542). Note: % is set by controls: 0 for no effect and ±100 for the full control effect; nearly all actives have a fitted effect of over 35% in size. In a few lines: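 HUV-EC-C normal human vascular endothelial cells, 1000 cells/well, pre-incubated 5 hr at 37 °C, then exposed to compounds for 40 hr at 37 °C in complete medium. Viability measured as intracellular ATP by CellTiter-Glo luminescence; AC50 from Hill fits.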
Assay [4] is described as follows: Cell Viability - H-4-II-E (AID 543). Note: % is set by controls: 0 for no effect and ±100 for the full control effect; nearly all actives have a fitted effect of over 35% in size. In short, it runs like this: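 Rat hepatoma H-4-II-E cells (1500/well) were plated, incubated 5 hr at 37 °C, then exposed to compounds for 40 hr at 37 °C. Cellular ATP was read by CellTiter-Glo luminescence; AC50 came from Hill-equation fits of concentration-response data.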
Assay [5] in a line: Cell Viability - SH-SY5Y (AID 544).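 Note: 0% = DMSO alone and -100% = 100 µM tamoxifen; nearly all actives have a fitted effect of over 55% in size.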 The following applies: SH-SY5Y neuroblastoma cell viability; viability change, negative = cytotoxic: at 92.2 µM (top of the series). In a few lines: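 Human neuroblastoma SH-SY5Y cells (1500/well) in complete medium were exposed to compounds for 40 hr at 37 °C; intracellular ATP was then quantified by CellTiter-Glo luminescence after 20 min at room temperature. AC50 came from Hill-equation concentration-response fits.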

Assay [6] is described as follows: Cell Viability - Renal Proximal Tubule (AID 545).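 Note: 0% = DMSO only and -100% = 100 µM tamoxifen; nearly all actives have a fitted effect of over 40% in size.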 The following applies: renal proximal tubule cells viability, primary cells of rat origin; activity change, negative = cytotoxicity: at 91.7 µM (top of the series). In short, it runs like this:
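In this qHTS format, normal rat kidney-derived proximal tubule cells in complete culture medium receive compound titrations, then sit 40 hours at 37 °C before luciferase-based ATP quantitation; potency is reported as AC50 from concentration-response curves.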

The nature of assay [7]: Cellular Toxicity (caspase-3) HepG2 (AID 654).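 Note: cells exposed to compound for 16 hours before reading; 0% = DMSO alone and 100% = caspase signal from 100 µM tamoxifen.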 In short, it runs like this:
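HepG2 cells (1500/well) in complete medium were treated with compounds for 16 hr at 37 °C. Caspase-3/7 activity was then read as luminescence from peptide-aminoluciferin cleavage. AC50 came from Hill fits, normalized to DMSO and 100 uM tamoxifen.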

A short description of assay [8]: Cellular Toxicity (caspase-3) Jurkat (AID 655).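 Note: cells exposed to compound for 16 h at 37 °C before reading.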 In a few lines: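 qHTS in human Jurkat T-cell leukemia line: 16 hr compound treatment at 37 °C, caspase-3/7 activity measured by Caspase-Glo luminescence. AC50 derived from Hill equation.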
A short description of assay [9]: Cellular Toxicity (caspase-3) HUV-EC-C (AID 656).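 Note: 0% = DMSO basal and 100% = 100 µM tamoxifen.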 In a few lines: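 Concentration-dependent caspase 3/7 induction was assessed in HUV-EC-C cells exposed for 16 hours. Data scaled between DMSO and tamoxifen (100 uM) controls.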
A short description of assay [10]: Cellular Toxicity (caspase-3) SHSY5Y (AID 657). In short, it runs like this: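 Readout: caspase-cleaved peptide-aminoluciferin substrate driving luciferase light in SH-SY5Y neuroblastoma cells after 16 h treatment. Response normalized to DMSO and 10 uM staurosporine controls.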
A short description of assay [11]: Cellular Toxicity (caspase-3) BJ (AID 658).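 Note: 0% = DMSO basal and 100% = 10 µM staurosporine.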 In a few lines: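 BJ human foreskin fibroblasts, 1000 cells/well, treated 16 hours at 37 °C in complete medium; caspase 3/7 activity by Caspase-Glo luminescence after 1 hr at room temperature. Normalized to DMSO and 10 uM staurosporine; AC50 from Hill fits.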
Assay [12] can be described thus: Cellular Toxicity (caspase-3) MRC-5 (AID 659).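 Note: 0% = DMSO basal and 100% = 10 µM staurosporine.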 In short, it runs like this: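 MRC-5 human normal lung fibroblasts, 1500 cells/well, treated 16 h at 37 °C in complete medium. Caspase 3/7 measured by Caspase-Glo luminescence after 1 h at room temperature. Normalized to DMSO and 10 uM staurosporine; AC50 from Hill fit.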
A short description of assay [13]: Cellular Toxicity (caspase-3) Mesangial (AID 660). In a few lines:
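Human renal glomerular mesangial cells (1000/well) were treated with compounds for 16 h at 37 °C in complete medium, then caspase 3/7 activity was read by Caspase-Glo luminescence. Data were normalized to DMSO and 100 uM tamoxifen; AC50 from Hill fits.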

Assay [14] is described as follows: Cellular Toxicity (caspase-3) SK-N-SH (AID 661).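 Note: 0% = DMSO basal and 100% = 10 µM staurosporine.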 In a few lines:
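SK-N-SH human neuroblastoma cells (1500/well) were treated with compounds for 16 hr at 37 °C in complete medium; caspase 3/7 activity was read by Caspase-Glo luminescence. AC50 came from Hill fits of data normalized to DMSO and 10 uM staurosporine.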

Assay [15] is described as follows: Cellular Toxicity (caspase-3) H-4-II-E (AID 663).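 Note: cells exposed to compound for 16 hr before readout; 0% = DMSO basal and 100% = 100 µM tamoxifen.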 As to conditions: Potency: caspase-3 activation. In short, it runs like this: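 Rat hepatoma H-4-II-E cells (1500/well) plated 5 hr, then exposed to compound titrations for 16 hr at 37 °C. Caspase-Glo 3/7 luminescence read after 20 min at RT; data normalized to DMSO and 100 uM tamoxifen, AC50 from Hill fits.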

Assay [16] is described as follows: Cellular Toxicity (caspase-3) Hek293 (AID 664).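 Note: cells exposed to compound for 16 h at 37 °C before readout.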 In short, it runs like this: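 HEK293 cells were exposed to compounds in complete medium for 16 hr at 37 °C, then caspase-3/7 activity was read by Caspase-Glo 3/7 luminescence after 20 min at room temperature. Data normalized to DMSO and 100 uM tamoxifen; AC50 from Hill fits.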
Assay [17] can be described thus: Cellular Toxicity (caspase-3) N2a (AID 665).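 Note: compound exposure lasted 16 h at 37 °C before readout.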 In short, it runs like this: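 Mouse N2a neuroblastoma cells (1500/well) were treated with compounds for 16 h at 37 °C, then caspase-3/7 activity was read by Caspase-Glo luminescence after 1 h at room temperature. Data were normalized to DMSO and 10 uM staurosporine; AC50 from Hill fits.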

As for `c1ccc2occc2c1`, the Potency result in assay [1], in assay [3], in [4], in assay [5], in [6] and in [8] was “inactive” throughout. For the same compound, the Potency entry in assay [10] and in assay [15] was “inactive” throughout. Moreover, the activity change, negative = cytotoxicity in assay [2] is -5.88%. Further, the compound was classed as inactive in assay [7], in assay [9], in assay [11], in assay [12], in assay [13] and in [14]. In addition, the compound was called inactive in assay [16] and in [17].
Take `CC(=O)OC/C=C(C)/C=C/C=C(C)/C=C/C1=C(C)CCCC1(C)C`: the Potency result in assay [1], in [3], in assay [8], in assay [10] and in assay [15] was “inactive” in each case. Also, in [2], the activity change, negative = cytotoxicity is -114% (active). Further, in assay [5], the viability change, negative = cytotoxic is -99.5% (active). The call in assay [7], in [9], in assay [11], in assay [12], in assay [13] and in assay [14] was inactive. In assay [17], the result was inactive.
Consider `O=C(Oc1ccccc1)c1ccccc1O`, for which the Potency result in assay [1], in assay [3], in assay [4], in [5], in [6] and in assay [8] was “inactive” each time. Besides, the Potency entry in assay [10] and in assay [15] was “inactive” throughout. For the same compound, the compound was classed as inactive in [7], in assay [9], in assay [11], in [12], in [13] and in assay [14]. Besides, the result in assay [16] and in assay [17] was inactive.
For `C1=CC2C3C=CC(C3)C2C1` (configuration not stated), the Potency entry in assay [1], in assay [3], in assay [4], in [5], in assay [6] and in [8] was “inactive” in each case. Besides, the Potency result in [10] and in [15] was “inactive” each time. Moreover, the compound was called inactive in assay [7], in assay [9], in assay [11], in [12], in assay [13] and in [14]. Further, the compound was classed as inactive in assay [16] and in assay [17].
Turning to `CC(C)C(C)(C)C(C)(C)C(C)(C)S`, the Potency result in assay [1], in [3], in [4], in assay [5], in [6] and in [8] was “inactive” throughout. Also, the Potency entry in assay [10] and in assay [15] was “inactive” throughout. Moreover, the activity change, negative = cytotoxicity in assay [2] is -18.6%. In addition, the call in assay [7], in assay [9], in [11], in assay [12], in assay [13] and in assay [14] was inactive. The compound was called inactive in [16] and in assay [17].
With `CC(C)(c1ccc(O)cc1)c1ccc(O)cc1`, the Potency result in assay [1], in assay [3], in [4], in [5], in [6] and in [8] was “inactive” each time. For the same compound, the Potency result in assay [10] and in [15] was “inactive” throughout. For the same compound, the activity change, negative = cytotoxicity in [2] is -22.2% and -23.1%. For the same compound, the compound was called inactive in assay [7], in [9], in assay [11], in assay [12], in assay [13] and in assay [14]. In addition, the outcome in assay [16] and in assay [17] was inactive.
